# Compound activity deposited in PubChem BioAssay by several laboratories.
# Only some compounds are listed: those with a hit (about 4.3% of all), similar ones and a draw of the others.
# BoNT-F LC inh: BoNT/F light chain protease inhibitors, primary screen, biochemical, flow cytometry, MLPCN library; inhibition, % at 10 µM; Multiplex microsphere protease cleavage assay; AID 588497, 2011; Botulinum neurotoxin type F light chain protease (Clostridium botulinum); actives 0.22% (n = 360,000); in the data active = inhibition above about 35%, passing the limit was not always enough; inconclusive = no clear call, values can overlap the other calls
# Anthrax LF prot: Bacillus anthracis LF protease inhibitors, primary screen, biochemical, multiplex microsphere, MLPCN library | actives 0.12% (n = 360,000) | inhibition, % at 10 µM | multiplex microsphere protease cleavage assay | AID 588501, 2011 | Lethal factor (Bacillus anthracis), P15917
# PfHsp40 rescue: rescue of yeast from PfHsp40 toxicity, primary screen, S. cerevisiae, ATP luminescence; S. cerevisiae expressing PfHsp40, growth rescue; actives 0.68% (n = 340,000); growth rescue, % at 12.5 µM; in the data active = growth rescue above about 28%, passing the limit was not always enough; inconclusive = no clear call, values can overlap the other calls;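 note: yeast W303a lacking pdr1 and pdr3 grown in galactose medium; growth measured after three days at 30 °C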
# BoNT-A LC inh2: BoNT/A light chain protease inhibitors, primary screen, biochemical, flow cytometry, MLPCN library; Botulinum neurotoxin type A light chain protease (Clostridium botulinum A str. ATCC 3502); multiplex microsphere protease substrate cleavage; inhibition, % at 10 µM; actives 0.17% (n = 360,000)
# MazF activator: activators of E. coli MazEF toxin-antitoxin RNase, primary screen, biochemical, fluorescence, uHTS | Endoribonuclease toxin MazF (Escherichia coli (strain K12)), P0AE70 | FAM/BHQ RNA-DNA oligo cleavage fluorescence, 5 h | activation, % at 20 µM | actives 0.32% (n = 350,000) | AID 504720, 2011; in the data active = activation above about 50%
# Target sequence (P0AE70 whole entry, looked up): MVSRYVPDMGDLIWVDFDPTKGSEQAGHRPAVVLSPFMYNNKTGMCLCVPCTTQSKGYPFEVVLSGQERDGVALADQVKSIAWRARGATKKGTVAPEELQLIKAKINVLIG
# Bead autofluor: compound fluorescence in toxin protease inhibitor counterscreen. fluorescence intensity (concentration not given with the values). compound autofluorescence counterscreen, microsphere flow cytometry; active compounds read high. actives 3.1% (n = 360,000). AID 624483; in the data active = fluorescence intensity above about 16000; inconclusive = no clear call, values can overlap the other calls
# Hits are given with their value; 0 = inactive; ? = inconclusive; - = no result shown. Cut-off read from the data, not from the text of the source, unless noted: active = inhibition above about 30%; inconclusive = no clear call, values can overlap the other calls; inactive = below that.
SMILES,BoNT-F LC inh,Anthrax LF prot,PfHsp40 rescue,BoNT-A LC inh2,MazF activator,Bead autofluor
CCCCn1c(N)c(N(CCC(C)C)C(=O)CC2CCCC2)c(=O)[nH]c1=O,0,0,0,0,0,0
COc1ccc2sc(-c3ccccc3OC)c(C#Cc3cncn3C)c2c1,0,0,0,0,0,0
Cc1cc(O)c(NC(=O)c2ccc(Br)o2)cc1C,0,0,0,0,0,21608
CCC(=O)Nc1c(-c2cccs2)c(=O)c2ccccc2n1C,0,0,0,0,0,0
CCOc1ccccc1NC(=O)C1C2C=CC(O2)C1C(=O)O (stereo unspecified),0,0,0,0,0,0
O=C(COc1ccc2c3c(c(=O)oc2c1)CCCC3)NCc1ccncc1,0,0,0,0,0,0
CCOc1ccccc1OCCC(=O)OCC(=O)Nc1c(C)cc(C)cc1C,0,0,0,0,0,?
Brc1ccc(Oc2ncc(CN3CCOCC3)s2)cc1,0,0,0,?,0,18177
O=C(NCc1ccc2c(c1)OCO2)c1nn(-c2ccccc2)c(=O)c2ccccc12,0,0,0,?,0,21677
NC(=O)c1ccccc1NC(=O)Nc1cccc(Cl)c1,0,0,0,0,0,20064
Cc1cc(C)c(NC(=O)CS(=O)CC(=O)N2CCN(c3ccccc3)CC2)c(C)c1 (stereo unspecified),0,0,0,0,0,16393
COc1cc(N)c(Cl)cc1C(=O)NC1CCN(Cc2ccccc2)CC1,0,0,0,0,0,0
COc1ccc(-n2c(Cc3cccn3C)nnc2SCC(=O)NCc2ccc(F)cc2)cc1,0,0,0,0,0,0
CCCCn1c(N)c(N(CC)C(=O)CN2C(=O)NC(C)(c3ccccc3)C2=O)c(=O)[nH]c1=O (stereo unspecified),0,0,0,0,0,0
O=S(=O)(Cc1ccccc1)NCc1ccccn1,0,0,0,0,0,21025
CC(=O)Nc1ccccc1-c1cccc2nccn12,0,0,-,0,-,0
CCc1nc(SCC(=O)N2CCCC2)c2ccccc2n1,0,0,0,0,0,0
O=C(CSc1nnc(-c2ccccc2)o1)N1CCc2ccccc2C1,0,0,0,0,0,0
CCOC(=O)c1c(-c2ccccc2)nc2cc(C)ccn12,0,0,0,0,0,0
Cc1ccccc1-c1nc(CN2CCC(C(=O)NCCN3CCOCC3)CC2)c(C)o1,0,0,0,0,0,0
CN(C)c1ccc(CNn2cnnc2SCC(=O)NC(C)(C)C)cc1,0,0,0,0,0,0
CCN(CC)C1CC(=O)N(c2cccc(Cl)c2)C1=O (stereo unspecified),0,0,79.4,0,0,0
C/C(=C\C(=O)OCCCCCCCCC(=O)O)C[C@@H]1OC[C@H](C[C@@H]2O[C@H]2[C@@H](C)[C@H](C)O)[C@@H](O)[C@H]1O,0,0,0,0,0,0
CCCn1nnnc1NCc1ccc(N(CC)CC)cc1,0,0,0,0,555,0
COc1ccc(OC)c(NC(=O)c2ccno2)c1,0,0,0,0,0,0
SMILES,BoNT-F LC inh,Anthrax LF prot,PfHsp40 rescue,BoNT-A LC inh2,MazF activator,Bead autofluor
O=C(c1ccco1)N(Cc1cccc(Cl)c1)C1CCS(=O)(=O)C1 (stereo unspecified),0,0,0,0,0,0
O=C(O)c1ccccc1SCCS(=O)(=O)c1ccc(Cl)cc1Cl,0,0,0,0,0,0
CCc1nc2oc3ccccc3c(=O)c2cc1C(=O)OC,0,0,0,0,0,0
O=C(O)Cn1cc2c(n1)CCCCC2,0,0,30,0,0,0
C[C@@H]1CN([C@@H](C)CO)C(=O)CCCn2nncc2CO[C@@H]1CN(C)S(=O)(=O)c1ccc(C#N)cc1,0,0,-,0,0,0
Cc1cccc(C(=O)N[C@H](C(=O)NCCc2ccc(S(N)(=O)=O)cc2)C(C)C)c1,0,0,0,0,0,0
O=C(c1ccco1)N1CCN(C2CC(=O)N(c3ccccc3)C2=O)CC1 (stereo unspecified),0,0,0,0,0,0
CCS(=O)(=O)n1nc(-c2ccc(Cl)cc2)nc1SC,0,0,0,0,0,22674
O=C(COC(=O)c1cccnc1)c1ccc(Cl)c(Cl)c1,0,0,0,0,0,0
CCCCC(=O)Nc1cccc(NC(=O)c2ccccc2Br)c1,0,0,0,0,0,20490
O=C(O)c1ccccc1-c1ccc(/C=C/c2cc(C(F)(F)F)[nH]c(=O)n2)o1,0,0,0,0,745,0
CN(C)C(=O)N1CCCC(C(=O)NCc2ccccc2)C1 (stereo unspecified),0,0,0,0,0,0
Cc1ccccc1C(=O)c1cccn1CC(=O)NCc1ccccc1Cl,0,0,0,0,0,0
CCOC(=O)Cn1c(=O)oc2cc(S(=O)(=O)NCCC(C)C)ccc21,0,0,0,0,0,0
O=C(c1cccs1)n1cc(C(=S)N2CCOCC2)c2ccccc21,0,0,0,0,0,20879
O=C(Cn1cnc2ccccc2c1=O)NNC(=O)c1ccccc1,0,0,-,0,0,0
Cc1ccc(NC(=O)/C(C#N)=C(\N)C(Cl)(Cl)Cl)nc1,0,0,0,0,165,0
CCOC(=O)c1ccc(CC(=O)c2oc3cc(O)ccc3c2C)o1,0,0,0,0,66.9,0
O=C(NCCCN1CCC(Cc2ccccc2)CC1)C1CC(=O)N(C2CCCCCC2)C1 (stereo unspecified),0,0,0,0,0,20812
N#C/C(=C\c1cccc(Br)c1)C(=O)N1CCCCC1,0,0,0,0,0,0
CCCC(=O)Nc1cc(-c2cn3cccnc3n2)ccc1OC,0,0,0,0,0,18918
Cc1cccc(-n2[nH]c(C)c(C=Nc3ccc4[nH]c(=O)[nH]c4c3)c2=O)c1,0,0,0,0,153.8,0
COC(=O)c1sc(NC(=O)c2cc3c(s2)CCCC3)nc1C,0,0,0,0,0,25221
CC(=O)Nc1cccc(-n2nnc(SCC(N)=O)n2)c1,0,0,0,0,0,0
O=C(Nc1ccc2ccccc2c1)c1cn(-c2ccccc2)nc1-c1cccs1,0,0,0,0,0,16591
CC(NC(=O)COC(=O)C12CC3CC(CC(Br)(C3)C1)C2)c1ccccc1 (stereo unspecified),0,0,0,0,0,0
Cc1cc(NC(=O)CSc2nc3ccccc3cc2C#N)no1,0,0,0,0,55,0
Cc1oc(-c2ccccc2F)nc1CN1CCC(C(=O)NCc2cccnc2)CC1,0,0,0,0,0,20391
Cc1cc2ccccc2n1CCNC(=O)c1ccc(S(=O)(=O)N2CCOCC2)cc1,0,0,0,0,0,0
